Key:
[1] = target: Dihydropyrimidinase-related protein 1 (UniProt P97427); test: cross-link between two proteins; cross-linking mass spectrometry
[2] = target: Dihydropyrimidinase-related protein 3 (UniProt Q62188); test: as above
[3] = target: Large ribosomal subunit protein uL1 (UniProt P62906); test: as above
Histone H4 = Histone H4 (UniProt P62805); test: as above
[4] = target: Actin, alpha cardiac muscle 1 (UniProt P68033); test: as above
Coronin-2B = target: T1, Coronin-2B (UniProt Q8BH44); test: as above
T1 sequence: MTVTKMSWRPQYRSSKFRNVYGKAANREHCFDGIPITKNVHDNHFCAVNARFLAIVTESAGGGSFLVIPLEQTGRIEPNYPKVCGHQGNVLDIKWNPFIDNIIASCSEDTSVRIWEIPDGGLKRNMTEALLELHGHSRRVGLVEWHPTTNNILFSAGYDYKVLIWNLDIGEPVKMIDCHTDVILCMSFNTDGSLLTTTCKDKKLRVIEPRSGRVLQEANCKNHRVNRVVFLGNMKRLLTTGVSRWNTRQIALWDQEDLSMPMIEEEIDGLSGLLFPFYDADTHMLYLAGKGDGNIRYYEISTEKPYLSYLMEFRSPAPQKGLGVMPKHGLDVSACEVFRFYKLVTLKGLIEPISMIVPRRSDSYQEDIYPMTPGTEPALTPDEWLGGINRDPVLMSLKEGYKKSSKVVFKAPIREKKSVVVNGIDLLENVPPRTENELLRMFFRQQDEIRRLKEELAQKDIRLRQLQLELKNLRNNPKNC

Myosin-10 = Myosin-10 (UniProt Q61879); test: as above
[5] = target: T2, Phosphatase and actin regulator 1 (UniProt Q2M3X8); test: as above
T2 sequence: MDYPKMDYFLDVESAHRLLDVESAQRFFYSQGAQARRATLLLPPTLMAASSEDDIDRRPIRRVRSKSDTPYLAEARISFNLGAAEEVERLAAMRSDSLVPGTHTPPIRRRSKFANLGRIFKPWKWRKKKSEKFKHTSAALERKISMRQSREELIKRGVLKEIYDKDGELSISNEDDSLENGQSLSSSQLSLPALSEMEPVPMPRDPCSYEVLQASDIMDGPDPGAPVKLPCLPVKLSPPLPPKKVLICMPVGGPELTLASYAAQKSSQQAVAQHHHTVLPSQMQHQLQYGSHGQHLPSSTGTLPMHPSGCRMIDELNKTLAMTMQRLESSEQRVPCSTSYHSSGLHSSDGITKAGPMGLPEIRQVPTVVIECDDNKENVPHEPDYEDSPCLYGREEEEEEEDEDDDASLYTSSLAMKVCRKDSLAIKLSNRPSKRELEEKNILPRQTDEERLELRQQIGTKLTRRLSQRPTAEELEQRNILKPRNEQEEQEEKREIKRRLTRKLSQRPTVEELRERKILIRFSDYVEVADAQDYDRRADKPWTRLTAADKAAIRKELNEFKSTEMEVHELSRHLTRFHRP

Synaptopodin = target: T3, Synaptopodin (UniProt Q8CC35); test: as above
T3 sequence: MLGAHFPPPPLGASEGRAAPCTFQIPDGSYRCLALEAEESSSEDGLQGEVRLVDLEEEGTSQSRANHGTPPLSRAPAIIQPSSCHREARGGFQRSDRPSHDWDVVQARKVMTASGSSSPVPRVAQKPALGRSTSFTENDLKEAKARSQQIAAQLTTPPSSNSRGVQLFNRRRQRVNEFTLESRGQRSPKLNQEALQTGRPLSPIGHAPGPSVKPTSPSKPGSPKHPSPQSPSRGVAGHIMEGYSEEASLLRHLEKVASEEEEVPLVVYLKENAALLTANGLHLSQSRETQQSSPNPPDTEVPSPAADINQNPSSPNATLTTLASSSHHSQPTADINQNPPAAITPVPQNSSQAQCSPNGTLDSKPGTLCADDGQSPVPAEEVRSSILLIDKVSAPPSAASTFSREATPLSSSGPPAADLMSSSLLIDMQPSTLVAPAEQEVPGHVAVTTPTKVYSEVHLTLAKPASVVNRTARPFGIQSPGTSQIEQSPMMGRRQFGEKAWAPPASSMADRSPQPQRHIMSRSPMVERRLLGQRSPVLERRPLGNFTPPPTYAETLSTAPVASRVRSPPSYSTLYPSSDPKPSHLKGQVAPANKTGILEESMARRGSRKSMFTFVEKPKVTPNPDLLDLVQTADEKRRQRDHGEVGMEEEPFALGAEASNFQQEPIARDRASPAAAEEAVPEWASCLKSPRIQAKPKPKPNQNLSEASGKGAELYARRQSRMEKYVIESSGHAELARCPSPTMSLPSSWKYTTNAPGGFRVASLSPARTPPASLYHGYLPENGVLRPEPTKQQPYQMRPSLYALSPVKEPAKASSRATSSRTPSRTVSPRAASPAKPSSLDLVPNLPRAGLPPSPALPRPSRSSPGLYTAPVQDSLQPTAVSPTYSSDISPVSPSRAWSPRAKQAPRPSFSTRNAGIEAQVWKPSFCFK

Tropomodulin-2 = target: T4, Tropomodulin-2 (UniProt Q9JKK7); test: as above
T4 sequence: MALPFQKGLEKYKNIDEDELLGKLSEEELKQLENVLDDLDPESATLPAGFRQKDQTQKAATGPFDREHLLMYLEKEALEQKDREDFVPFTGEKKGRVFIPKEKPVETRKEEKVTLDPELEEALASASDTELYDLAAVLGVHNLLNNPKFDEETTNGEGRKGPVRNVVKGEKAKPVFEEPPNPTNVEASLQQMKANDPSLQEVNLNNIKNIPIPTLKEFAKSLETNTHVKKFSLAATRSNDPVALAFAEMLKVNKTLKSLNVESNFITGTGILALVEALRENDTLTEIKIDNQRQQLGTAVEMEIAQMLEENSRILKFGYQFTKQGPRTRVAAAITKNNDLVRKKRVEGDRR

Twinfilin-1 = Twinfilin-1 (UniProt Q91YR1); test: as above
Twinfilin-2 = target: T5, Twinfilin-2 (UniProt Q9Z0P5); test: as above
T5 sequence: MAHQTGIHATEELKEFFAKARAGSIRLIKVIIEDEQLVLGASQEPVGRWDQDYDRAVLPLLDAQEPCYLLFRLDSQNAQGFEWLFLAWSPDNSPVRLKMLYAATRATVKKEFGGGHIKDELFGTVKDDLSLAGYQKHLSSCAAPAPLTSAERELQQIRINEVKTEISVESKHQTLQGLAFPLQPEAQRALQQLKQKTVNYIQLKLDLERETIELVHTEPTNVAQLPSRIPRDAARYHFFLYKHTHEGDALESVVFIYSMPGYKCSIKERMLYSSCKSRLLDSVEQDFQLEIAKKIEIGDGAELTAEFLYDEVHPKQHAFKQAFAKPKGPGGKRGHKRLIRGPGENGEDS

Unconventional myosin-Va = Unconventional myosin-Va (UniProt Q99104); test: as above
[6] = target: Large ribosomal subunit protein eL34 (UniProt Q9D1R9); test: as above
[7] = target: L-lactate dehydrogenase B chain (UniProt P16125); test: as above
[8] = target: Complex III assembly factor LYRM7 (UniProt Q5U5X0); test: cross-linking mass spectrometry
[9] = target: Malate dehydrogenase, mitochondrial (UniProt P40926); test: cross-linking mass spectrometry
[10] = target: Elongation factor 1-alpha 1 (UniProt P68104); test: cross-linking mass spectrometry
Histone H2B type 1-C/E/G = Histone H2B type 1-C/E/G (UniProt Q6ZWY9); test: cross-linking mass spectrometry
[11] = target: Large ribosomal subunit protein uL11 (UniProt P30050); test: cross-linking mass spectrometry
[12] = target: Large ribosomal subunit protein uL11m (UniProt Q9Y3B7); test: cross-linking mass spectrometry
[13] = target: Large ribosomal subunit protein uL5 (UniProt P62913); test: cross-linking mass spectrometry
[14] = target: Leucine-rich repeat-containing protein 59 (UniProt Q96AG4); test: cross-linking mass spectrometry
[15] = target: Poly(A) RNA polymerase, mitochondrial (UniProt Q9NVV4); test: cross-linking mass spectrometry
[16] = target: Ribosome-binding protein 1 (UniProt Q9P2E9); test: cross-linking mass spectrometry
[17] = target: Small ribosomal subunit protein uS15 (UniProt P62301); test: cross-linking mass spectrometry
[18] = target: Small ribosomal subunit protein eS27 (UniProt Q6ZWU9); test: cross-link between two proteins; cross-linking mass spectrometry
[19] = target: MICOS complex subunit MIC60 (UniProt Q16891); test: as above
[20] = target: Cytochrome c oxidase assembly factor 7 (UniProt Q96BR5); test: mass-spectrometry hit list; affinity purification or IP with mass spectrometry; cross-linking mass spectrometry
[21] = target: Mitochondrial fission 1 protein (UniProt Q9CQ92); test: cross-link between two proteins; cross-linking mass spectrometry
[22] = target: Plasma membrane calcium-transporting ATPase 2 (UniProt Q9R0K7); test: as above
Protein piccolo = Protein piccolo (UniProt Q9QYX7); test: as above
[23] = target: Ragulator complex protein LAMTOR4 (UniProt Q0VGL1); test: as above
[24] = target: Ras-related C3 botulinum toxin substrate 1 (UniProt P63000); test: as above
[25] = target: Small ribosomal subunit protein RACK1 (UniProt P68040); test: as above
[26] = target: Small ribosomal subunit protein eS19 (UniProt Q9CZX8); test: as above

Sequence of Plasma membrane calcium-transporting ATPase 2 (Q9R0K7 whole entry): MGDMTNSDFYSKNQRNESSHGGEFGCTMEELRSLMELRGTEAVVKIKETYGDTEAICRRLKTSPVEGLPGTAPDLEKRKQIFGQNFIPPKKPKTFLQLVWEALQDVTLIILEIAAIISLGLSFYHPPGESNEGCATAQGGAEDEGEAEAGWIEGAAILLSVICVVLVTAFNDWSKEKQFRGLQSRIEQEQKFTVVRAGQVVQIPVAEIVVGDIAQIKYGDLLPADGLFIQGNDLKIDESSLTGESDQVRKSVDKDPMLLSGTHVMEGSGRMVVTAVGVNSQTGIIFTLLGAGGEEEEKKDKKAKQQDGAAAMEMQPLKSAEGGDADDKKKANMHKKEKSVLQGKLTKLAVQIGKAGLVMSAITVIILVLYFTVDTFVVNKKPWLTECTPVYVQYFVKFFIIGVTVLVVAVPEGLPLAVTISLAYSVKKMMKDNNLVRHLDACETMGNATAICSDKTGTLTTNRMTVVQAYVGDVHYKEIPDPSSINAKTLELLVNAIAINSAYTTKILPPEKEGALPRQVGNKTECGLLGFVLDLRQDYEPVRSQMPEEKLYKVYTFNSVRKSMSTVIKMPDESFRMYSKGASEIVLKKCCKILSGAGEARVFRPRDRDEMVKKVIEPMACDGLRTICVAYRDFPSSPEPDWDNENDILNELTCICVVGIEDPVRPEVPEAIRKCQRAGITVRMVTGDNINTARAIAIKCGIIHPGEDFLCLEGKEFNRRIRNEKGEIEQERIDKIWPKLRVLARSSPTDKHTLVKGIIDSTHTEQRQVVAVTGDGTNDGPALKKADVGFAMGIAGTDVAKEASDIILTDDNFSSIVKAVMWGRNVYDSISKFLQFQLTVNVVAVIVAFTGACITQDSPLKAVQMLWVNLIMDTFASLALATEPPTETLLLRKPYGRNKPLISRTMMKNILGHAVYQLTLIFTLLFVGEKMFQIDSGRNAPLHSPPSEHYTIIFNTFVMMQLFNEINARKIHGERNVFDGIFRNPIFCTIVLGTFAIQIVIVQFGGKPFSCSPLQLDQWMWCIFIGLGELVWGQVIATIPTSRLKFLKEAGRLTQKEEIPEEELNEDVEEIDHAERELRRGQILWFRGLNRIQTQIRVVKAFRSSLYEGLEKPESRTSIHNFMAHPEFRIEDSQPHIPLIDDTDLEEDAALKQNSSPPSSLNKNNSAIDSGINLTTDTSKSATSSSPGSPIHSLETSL
Sequence of Dynein light chain 2, cytoplasmic, Q9D0M5 (Q9D0M5 whole entry): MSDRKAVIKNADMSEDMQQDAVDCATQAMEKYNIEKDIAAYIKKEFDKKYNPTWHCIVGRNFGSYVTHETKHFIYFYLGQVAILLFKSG
Sequence of Mitochondrial fission 1 protein (Q9CQ92 whole entry): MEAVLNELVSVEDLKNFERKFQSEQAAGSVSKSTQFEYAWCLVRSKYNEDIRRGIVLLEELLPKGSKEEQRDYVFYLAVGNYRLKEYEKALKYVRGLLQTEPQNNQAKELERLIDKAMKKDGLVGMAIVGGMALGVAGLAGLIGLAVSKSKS
Sequence of Ras-related protein Rab-14, Q91V41 (Q91V41 whole entry): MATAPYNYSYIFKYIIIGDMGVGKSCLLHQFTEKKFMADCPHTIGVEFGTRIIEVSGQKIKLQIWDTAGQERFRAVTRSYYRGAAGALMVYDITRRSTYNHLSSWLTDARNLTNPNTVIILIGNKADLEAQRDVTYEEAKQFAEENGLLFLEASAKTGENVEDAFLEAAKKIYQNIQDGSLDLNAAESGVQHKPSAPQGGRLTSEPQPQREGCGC

Dihydropyrimidinase-related protein 2, O08553
listed as a hit [1]: yes
listed as a hit [2]: yes

Small ribosomal subunit protein eS1, P61247
listed as a hit [3]: yes

Histone H2B type F-S, P57053
listed as a hit (Histone H4): yes

Actin, cytoplasmic 1, P60710
listed as a hit [4]: yes
listed as a hit (Coronin-2B): yes
listed as a hit (Myosin-10): yes
listed as a hit [5]: yes
listed as a hit (Synaptopodin): yes
listed as a hit (Tropomodulin-2): yes
listed as a hit (Twinfilin-1): yes
listed as a hit (Twinfilin-2): yes
listed as a hit (Unconventional myosin-Va): yes

Large ribosomal subunit protein eL8, P12970
listed as a hit [6]: yes

L-lactate dehydrogenase A chain, P06151
listed as a hit [7]: yes

Acyl carrier protein, mitochondrial, O14561
listed as a hit [8]: yes
listed as a hit [9]: yes

Actin, cytoplasmic 2, P63261
listed as a hit [10]: yes

Histone H3.3, P84244
listed as a hit (Histone H2B type 1-C/E/G): yes

Elongation factor 2, P13639
listed as a hit [11]: yes

Large ribosomal subunit protein mL53, Q96EL3
listed as a hit [12]: yes

Small ribosomal subunit protein uS19, P62841
listed as a hit [13]: yes

Large ribosomal subunit protein uL2, P62917
listed as a hit [14]: yes

Leucine-rich PPR motif-containing protein, mitochondrial, P42704
listed as a hit [15]: yes

Large ribosomal subunit protein uL1, P62906
listed as a hit [16]: yes

Small ribosomal subunit protein eS7, P62082
listed as a hit [17]: yes
listed as a hit [18]: yes

Adenylate kinase 2, mitochondrial, P54819
listed as a hit [19]: yes
listed as a hit [20]: yes

Ras-related protein Rab-14, Q91V41
listed as a hit [21]: yes

P62204
listed as a hit [22]: yes

Dynein light chain 2, cytoplasmic, Q9D0M5
listed as a hit (Protein piccolo): yes

Ragulator complex protein LAMTOR5, O43504
listed as a hit [23]: yes

Ras-related C3 botulinum toxin substrate 3, P60763
listed as a hit [24]: yes

Small ribosomal subunit protein uS3, P62908
listed as a hit [25]: yes

Small ribosomal subunit protein uS9, P14131
listed as a hit [26]: yes
